These results are taken from PubChem BioAssay (EPA / NIEHS).

Structures are written as SMILES. Activity calls are given as the source filed them. The calls were made as follows: active = hit-call score of the fitted dose curve at least 0.9, where 1 is the maximum; inactive = score below 0.9.

Details in all cases: mRNA level, 48 h; actives raise or lower the signal
Read-out in test [1]: Cytochrome P450 7A1 (Homo sapiens) (UniProt P22680)
Description: LTEA_HepaRG_CYP7A1: Life Technologies and Expression Analysis (LTEA) Assay for Cytochrome P450 7A1 (CYP7A1) using HepaRG (AID 2283496). The method in brief: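 HepaRG cells plated 48 h, then switched to serum-free induction medium and exposed in duplicate for 48 h to 8-point half-log series from 100 uM in 0.5% DMSO. CYP7A1 mRNA by qRT-PCR (TaqMan), normalized to ACTB/GAPDH/POLR2A; bidirectional fit versus DMSO.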

Read-out in test [2]: Glutathione S-Transferase (GSTA2), GSTA2 (gene 2939)
Description: LTEA_HepaRG_GSTA2: Life Technologies and Expression Analysis (LTEA) Assay for Glutathione S-Transferase (GSTA2) using HepaRG (AID 2283497). The method in brief: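 Human HepaRG cells, plated 48 h, then exposed in serum-free induction medium for 48 h to eight half-log concentrations up to 100 uM in 0.5% DMSO, duplicate. GSTA2 mRNA by qRT-PCR, normalized to ACTB/GAPDH/POLR2A; bidirectional fit versus DMSO.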

Read-out in test [3]: Glutamate-cysteine ligase catalytic (GCLC), GCLC (gene 2729)
Description: LTEA_HepaRG_GCLC: Life Technologies and Expression Analysis (LTEA) Assay for Glutamate-cysteine ligase catalytic (GCLC) using HepaRG (AID 2283498). In outline:
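Differentiated human HepaRG cells, plated 48 h then switched to serum-free induction medium, were exposed in duplicate for 48 h to 8 half-log concentrations topping at 100 uM in 0.5% DMSO. GCLC mRNA was quantified by qRT-PCR against ACTB, GAPDH and POLR2A.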

Read-out in test [4]: growth arrest and DNA damage 45 (GADD45G), GADD45G (gene 10912)
Description: LTEA_HepaRG_GADD45G: Life Technologies and Expression Analysis (LTEA) Assay for growth arrest and DNA damage 45 (GADD45G) using HepaRG (AID 2283499). In outline: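 Differentiated human HepaRG cells in serum-free induction medium were exposed for 48 h to 8 half-log concentrations up to 100 uM in 0.5% DMSO, in duplicate. GADD45G mRNA was measured by TaqMan qRT-PCR, normalised to ACTB, GAPDH and POLR2A, and fitted bidirectionally against DMSO.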

Read-out in test [5]: Glutamate-cysteine ligase regulatory (GCLM), GCLM (gene 2730)
Description: LTEA_HepaRG_GCLM: Life Technologies and Expression Analysis (LTEA) Assay for Glutamate-cysteine ligase regulatory (GCLM) using HepaRG (AID 2283500). The method in brief: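 Differentiated HepaRG cells exposed 48 h in serum-free induction medium to eight half-log concentrations up to 100 uM (0.5% DMSO). GCLM mRNA by TaqMan qRT-PCR, normalized to ACTB, GAPDH and POLR2A; bidirectional fit versus DMSO.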

Read-out in test [6]: Glutathione S-transferase M3 (GSTM3), GSTM3 (gene 2947)
Description: LTEA_HepaRG_GSTM3: Life Technologies and Expression Analysis (LTEA) Assay for Glutathione S-transferase M3 (GSTM3) using HepaRG (AID 2283501). The method in brief: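 Differentiated HepaRG cells in serum-free induction medium were exposed in duplicate for 48 h to 8 half-log concentrations up to 100 uM in 0.5% DMSO. GSTM3 mRNA was measured by TaqMan qRT-PCR, normalized to ACTB/GAPDH/POLR2A, and fitted bidirectionally versus DMSO.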

Read-out in test [7]: Heat shock 70 kDa protein 1 (HSPA1A), gene 3303
Description: LTEA_HepaRG_HSPA1A: Life Technologies and Expression Analysis (LTEA) Assay for Heat shock 70 kDa protein 1 (HSPA1A) using HepaRG (AID 2283502). The method in brief:
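Human HepaRG cells in serum-free induction medium were exposed in duplicate for 48 h to 8 half-log concentrations, highest 100 uM, in 0.5% DMSO. HSPA1A mRNA read by TaqMan qRT-PCR, normalized to ACTB, GAPDH, POLR2A, fitted bidirectionally against DMSO.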

Read-out in test [8]: Hypoxia-inducible factor 1-alpha (Homo sapiens) (UniProt Q16665)
Description: LTEA_HepaRG_HIF1A: Life Technologies and Expression Analysis (LTEA) Assay for Hypoxia-inducible factor 1 (HIF1A) Trancription factor using HepaRG (AID 2283503). In outline: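 Differentiated HepaRG cells in serum-free induction medium exposed 48 h, in duplicate, to 8-point half-log series from 100 uM in 0.5% DMSO. HIF1A mRNA measured by TaqMan qRT-PCR, normalized to ACTB/GAPDH/POLR2A, fitted bidirectionally versus DMSO.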

Read-out in test [9]: 3-Hydroxy-3-Methylglutaryl-CoA Synthase 2 (HMGCS2), HMGCS2 (gene 3158)
Description: LTEA_HepaRG_HMGCS2: Life Technologies and Expression Analysis (LTEA) Assay for 3-Hydroxy-3-Methylglutaryl-CoA Synthase 2 (HMGCS2) using HepaRG (AID 2283504). The method in brief: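 Differentiated human HepaRG cells were exposed in duplicate for 48 h in serum-free induction medium to eight concentrations (top 100 uM, half-log steps, 0.5% DMSO). HMGCS2 mRNA was quantified by TaqMan qRT-PCR, normalised to ACTB, GAPDH and POLR2A, then fitted bidirectionally against DMSO.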

Read-out in a further test: HGF (gene 3082)
Description: LTEA_HepaRG_HGF: Life Technologies and Expression Analysis (LTEA) Assay for Hepatocyte Growth Facto (HGF) using HepaRG (AID 2283505). In outline: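 Differentiated human HepaRG cells in serum-free induction medium were exposed in duplicate for 48 h to eight concentrations (top 100 uM, half-log steps, 0.5% DMSO). HGF mRNA was quantified by qRT-PCR, normalized to ACTB, GAPDH and POLR2A.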

Read-out in test [10]: Insulin Like Growth Factor 1 (IGF1), IGF1 (gene 3479)
Description: LTEA_HepaRG_IGF1: Life Technologies and Expression Analysis (LTEA) Assay for Insulin Like Growth Factor 1 (IGF1) using HepaRG (AID 2283506). In outline: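 Differentiated HepaRG cells in serum-free induction medium, exposed 48 h in duplicate to 8 half-log concentrations up to 100 uM in 0.5% DMSO. IGF1 mRNA by Fluidigm qRT-PCR, normalised to ACTB, GAPDH and POLR2A.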

Read-out in test [11]: Intercellular Adhesion Molecule 1 (ICAM1), ICAM1 (gene 3383)
Description: LTEA_HepaRG_ICAM1: Life Technologies and Expression Analysis (LTEA) Assay for Intercellular Adhesion Molecule 1 (ICAM1) using HepaRG (AID 2283507). In outline: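 Differentiated HepaRG cells in serum-free induction medium were exposed in duplicate for 48 h to eight half-log concentrations up to 100 uM in 0.5% DMSO. Transcript levels were measured by qRT-PCR normalized to ACTB, GAPDH and POLR2A; bidirectional fits relative to DMSO.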

Read-out in test [12]: Insulin-like growth factor-binding protein 1 (IGFBP1), IGFBP1 (gene 3484)
Description: LTEA_HepaRG_IGFBP1: Life Technologies and Expression Analysis (LTEA) Assay for Insulin-like growth factor-binding protein 1 (IGFBP1) using HepaRG (AID 2283508). In outline:
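Differentiated human HepaRG cells in serum-free induction medium were exposed in duplicate for 48 h to eight concentrations, top 100 uM with half-log dilutions, in 0.5% DMSO. Transcript levels came from qRT-PCR normalised to ACTB, GAPDH and POLR2A, fitted bidirectionally against DMSO.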

Read-out in test [13]: Interleukin 6 (IL6), IL6 (gene 3569)
Description: LTEA_HepaRG_IL6: Life Technologies and Expression Analysis (LTEA) Assay for Interleukin 6 (IL6) using HepaRG (AID 2283509). The method in brief: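 Differentiated human HepaRG cells, plated 48 h then switched to serum-free induction medium, were exposed in duplicate for 48 h to eight half-log concentrations up to 100 uM in 0.5% DMSO. IL6 mRNA measured by qRT-PCR, normalized to ACTB/GAPDH/POLR2A.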

Read-out in test [14]: Interleukin 6 Receptor (IL6R), IL6R (gene 3570)
Description: LTEA_HepaRG_IL6R: Life Technologies and Expression Analysis (LTEA) Assay for Interleukin 6 Receptor (IL6R) using HepaRG (AID 2283510). In outline: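 Differentiated HepaRG cells, plated 48 h, then exposed in duplicate for 48 h in serum-free induction medium to 8 half-log concentrations (top 100 uM, 0.5% DMSO). IL6R mRNA measured by TaqMan qRT-PCR, normalized to ACTB/GAPDH/POLR2A; bidirectional fit vs DMSO.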

Read-out in test [15]: Potassium channel subfamily K member 1 (KCNK1), KCNK1 (gene 3775)
Description: LTEA_HepaRG_KCNK1: Life Technologies and Expression Analysis (LTEA) Assay for Potassium channel subfamily K member 1 (KCNK1) using HepaRG (AID 2283511). The method in brief: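 Differentiated human HepaRG cells in serum-free induction medium were exposed in duplicate for 48 h to 8 half-log concentrations up to 100 uM in 0.5% DMSO. KCNK1 mRNA was measured by TaqMan qRT-PCR, normalized to ACTB, GAPDH and POLR2A, and fitted bidirectionally versus DMSO.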

Read-out in test [16]: Keratin 19 (KRT19), KRT19 (gene 3880)
Description: LTEA_HepaRG_KRT19: Life Technologies and Expression Analysis (LTEA) Assay for Keratin 19 (KRT19) using HepaRG (AID 2283512). The method in brief: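 Differentiated human HepaRG cells, plated 48 h, were exposed in duplicate for 48 h in serum-free induction medium to eight half-log concentrations up to 100 uM in 0.5% DMSO. KRT19 mRNA was quantified by qRT-PCR, normalized to ACTB, GAPDH and POLR2A, and fitted bidirectionally versus DMSO.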

Read-out in test [17]: JUN Transcription Factor, JUN (gene 3725)
Description: LTEA_HepaRG_JUN: Life Technologies and Expression Analysis (LTEA) Assay for JUN Transcription Factor using HepaRG (AID 2283513). The method in brief: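 HepaRG cells, 48 h post-plating, exposed 48 h in serum-free induction medium to 8-point half-log series (top 100 uM, 0.5% DMSO), duplicate; mRNA by qRT-PCR (TaqMan, Fluidigm), normalized to ACTB/GAPDH/POLR2A; bidirectional fit vs DMSO.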

Read-out in test [18]: Lipoprotein lipase (LPL), LPL (gene 4023)
Description: LTEA_HepaRG_LPL: Life Technologies and Expression Analysis (LTEA) Assay for Lipoprotein lipase (LPL) using HepaRG (AID 2283515). The method in brief:
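Differentiated human HepaRG cells in serum-free induction medium were exposed in duplicate for 48 h to eight half-log concentrations (top 100 uM) in 0.5% DMSO. LPL mRNA was quantified by TaqMan qRT-PCR, normalized to ACTB, GAPDH and POLR2A.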

Hypoxia-inducible factor 1-alpha (Homo sapiens), sequence (Q16665 whole entry, looked up): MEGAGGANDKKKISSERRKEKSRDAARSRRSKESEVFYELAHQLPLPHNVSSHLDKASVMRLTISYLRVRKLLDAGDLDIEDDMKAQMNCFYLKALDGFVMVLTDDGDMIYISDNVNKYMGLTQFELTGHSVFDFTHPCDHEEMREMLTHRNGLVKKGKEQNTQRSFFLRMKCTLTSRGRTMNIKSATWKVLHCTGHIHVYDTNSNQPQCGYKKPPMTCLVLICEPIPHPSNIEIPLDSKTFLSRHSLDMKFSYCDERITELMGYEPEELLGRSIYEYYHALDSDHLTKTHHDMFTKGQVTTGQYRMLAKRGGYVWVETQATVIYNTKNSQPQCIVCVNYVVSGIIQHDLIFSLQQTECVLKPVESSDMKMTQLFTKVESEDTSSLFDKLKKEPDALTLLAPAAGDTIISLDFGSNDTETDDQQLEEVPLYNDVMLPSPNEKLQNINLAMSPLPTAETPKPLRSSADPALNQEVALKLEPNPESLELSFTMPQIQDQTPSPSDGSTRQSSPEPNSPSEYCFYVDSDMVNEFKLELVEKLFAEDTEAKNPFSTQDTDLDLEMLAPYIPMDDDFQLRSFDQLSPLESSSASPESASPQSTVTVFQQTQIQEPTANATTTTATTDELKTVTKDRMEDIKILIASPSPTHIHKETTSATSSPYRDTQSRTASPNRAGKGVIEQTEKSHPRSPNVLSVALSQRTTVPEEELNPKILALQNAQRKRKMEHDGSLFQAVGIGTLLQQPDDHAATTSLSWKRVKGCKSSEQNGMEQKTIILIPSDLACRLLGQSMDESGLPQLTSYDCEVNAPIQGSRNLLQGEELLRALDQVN

On to `CNC(=O)Oc1cccc2c1OC(C)(C)O2`, for which the call in [1], in [2], in test [3], in [4], in [5] and in test [6] was inactive. In addition, the compound was classed as inactive (in [7]; in test [8]; in test [9]; in the test with HGF (gene 3082); in test [10]; in test [11]). For the same compound, the call in test [12], in test [13], in test [14], in [15], in [16] and in test [17] was inactive. In addition, in [18], the result was inactive.

Take `C[Si](Cn1cncn1)(c1ccc(F)cc1)c1ccc(F)cc1`: the AC50 was 39.6 µM (active) in [1]; 72.5 µM (active) in test [2]; 33.9 µM (active) in test [4]; 62.8 µM (active) in test [5]; 47.6 µM (active) in test [9]; 50 µM (active) in test [10]. The AC50 in [11] is 81.1 µM (active); in [12], 67.7 µM (active); in test [13], 92.6 µM (active); in test [15] it was 50 µM (active); in test [18], 50 µM (active). Also, the outcome (in test [3]; in test [7]; in test [8]; with HGF (gene 3082); in [14]; in [16]) was inactive. In [17], the compound was classed as inactive.

For `CC(C)N(C(=O)SCC(Cl)=C(Cl)Cl)C(C)C`, the result in [1], in [2], in test [3], in test [4], in test [5] and in test [7] was inactive. Moreover, the outcome (in [8]; in test [9]; with HGF (gene 3082); in test [10]; in test [11]; in [12]) was inactive. Besides, the call in test [13], in test [14], in [15], in test [16], in test [17] and in test [18] was inactive.
